Reference: PubChem BioAssay AID540275 (National Center for Advancing Translational Sciences (NCATS), 2011)
Hit rate of the full screen: of about 320,000 compounds, about 620 (0.19%) were called active. Another 6% or so got no clear call; they are omitted. Only a selection was taken, and actives are over-represented in it overall. Values without a mark were called inactive. Cut-off read from the data, not from the text of the source: active = activation above about 80%; inconclusive = between about 30% and that limit; inactive = weaker than that.

target: Transient receptor potential cation channel subfamily V member 1 (Homo sapiens) (UniProt Q8NER1); experiment: HTS Assay for Compounds that Act as Agonists of the Vanilloid Receptor 1; settings: TRPV1-expressing cells, Fluo-8 calcium influx, agonist mode; at 8.33 µM; hits give high values; note: 0% is about no effect
Text: The transient receptor potential ion channel, family V, number 1, (TRPV1) is one of the most important molecular transducers of painful stimuli and a potential target for analgesic drug development. Although recent clinical trials with orthosteric antagonists have not produced a successful drug because of a hyperthermia side effect and their tendency to block thermal noxious pain, this ion channel is undeniably well placed in the pain pathway, and the idea of blocking pain signals before they enter the CNS is an excellent concept and of proven efficacy when TRPV1 agonists are used. We propose a new approach involving allosteric modulation to impose an activity-dependent constraint within the context of inflammation and tissue damage that would alter the responsiveness of the channel in a way that an orthosteric vanilloid antagonist cannot achieve. We believe that the allosteric modulator approach has not been explored for this target. The main goal of this proposal is to identify additional, new, potent allosteric modulators of TRPV1 that can be used to investigate TRPV1 function. Our recent report provides evidence of proof of concept, but the compounds are just at the edge of utility in terms of potency. […] The question of whether they can be used as analgesic agents is complex, but if suitable compounds are identified then testing for analgesic properties will be conducted. NIH Chemical Genomics Center [NCGC] NIH Molecular Libraries Probe Centers Network [MLPCN] MLPCN Grant: MH089480-1A1 Assay Submitter (PI): Michael Iadarola, National Institute of Dental and Cranofacial Research
Upon TRPV1 activation in TRPV1 cells, the channel opens and extracellular cations flow through the channel into the cytosol. A calcium binding dye (Fluo-8) becomes fluorescent when bound to calcium. This dye is pre-loaded into cells and is used as a marker for calcium influx. The amount of accumulated calcium is precisely quantified using the FDSS kinetic reader and the calcium dye. For the HTS assay, freshly prepared cells are plated at a density of 2000/well in 3 ul medium in 1536-well plates and cultured overnight at 35.5C. Cells will be loaded with 1 ul of the homogeneous calcium dye (ABD Bioquest) at room temperature for 40 to 90 minutes. Plates will be loaded into the FDSS kinetic reader and a 1 sec / cycle for 10 second baseline signal will be measured. Compound library will then be added with a pintool at 23 nl and measured kinetically for 3 minutes. This portion of the read is considered the agonist portion of the screen. Following the 3 minutes of incubation, an on board pipettor will deliver 1 ul of capsaicin for a final concentration equal to the EC20. Signal will be measured kinetically for an additional 2 minutes. This portion of the read is considered the allosteric enhancer portion of the screen. The FDSS reader has a standard filter set capable of measuring calcium bound Fluo-8 (ex=480 and em=520 nm).

Sequence of Transient receptor potential cation channel subfamily V member 1 (Homo sapiens) (Q8NER1 whole entry, looked up): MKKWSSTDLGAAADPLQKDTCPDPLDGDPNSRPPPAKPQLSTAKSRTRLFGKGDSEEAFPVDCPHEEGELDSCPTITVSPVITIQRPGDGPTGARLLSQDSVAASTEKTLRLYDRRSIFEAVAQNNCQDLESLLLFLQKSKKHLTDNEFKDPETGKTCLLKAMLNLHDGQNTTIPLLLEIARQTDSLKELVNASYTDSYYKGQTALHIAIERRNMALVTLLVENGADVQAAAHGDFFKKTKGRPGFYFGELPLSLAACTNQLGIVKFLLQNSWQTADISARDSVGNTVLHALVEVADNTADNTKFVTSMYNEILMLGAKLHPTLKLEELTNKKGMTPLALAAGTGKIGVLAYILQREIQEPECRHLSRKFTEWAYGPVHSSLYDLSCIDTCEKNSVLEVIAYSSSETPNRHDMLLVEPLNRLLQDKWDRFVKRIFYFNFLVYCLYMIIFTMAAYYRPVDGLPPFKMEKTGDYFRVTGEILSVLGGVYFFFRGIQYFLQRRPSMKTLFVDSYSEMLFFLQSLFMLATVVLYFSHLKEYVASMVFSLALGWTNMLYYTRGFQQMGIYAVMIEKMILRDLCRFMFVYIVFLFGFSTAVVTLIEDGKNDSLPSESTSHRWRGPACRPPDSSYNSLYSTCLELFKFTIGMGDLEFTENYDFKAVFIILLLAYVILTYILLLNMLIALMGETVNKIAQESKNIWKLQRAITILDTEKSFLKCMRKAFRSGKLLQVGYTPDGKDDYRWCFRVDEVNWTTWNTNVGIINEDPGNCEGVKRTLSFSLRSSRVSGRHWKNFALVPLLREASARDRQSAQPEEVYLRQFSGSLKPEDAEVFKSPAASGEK

SMILES | activation
Cc1nc(-c2ccc(F)cc2)c(CC(=O)N(C)CC(=O)Nc2c(C)cccc2C)s1 | -1.54%
Cc1cc2nc3c(=O)n(Cc4ccccc4)c(=O)[nH]c3nc2cc1N | 90.7% (active)
COc1ccccc1Nc1nnc(SC(C)C(=O)NC2CC2)s1 (centres undefined) | 0.405%
COc1ccc(OC)c(/C=N/NC(=O)c2ccc[n+](CC(=O)c3ccccc3)c2)c1 | -2.79%
Cc1nc2c(c(=O)n1Cc1ccco1)c1nc3ccccc3nc1n2Cc1ccccc1 | 1.97%
COc1cccc(-n2c(SCC(=O)NC3CCS(=O)(=O)C3)nc3ccccc3c2=O)c1 (centres undefined) | -0.844%
CC(C)(C)NC(=O)NCc1ccco1 | 4.24%
CC1Cc2ccccc2N1S(=O)(=O)c1cccc(C(=O)NCC(c2ccco2)N2CCCC2)c1 (centres undefined) | 0.253%
CCOC(=O)[C@@H]1[C@H]2COc3cc(OC)ccc3[C@H]2N2C(=O)N(c3ccc(F)cc3)C(=O)[C@]12C | -1.09%
COc1cc(OC)c(N2CC(C(=O)Nc3cc(Cl)ccc3N3CCOCC3)CC2=O)cc1Cl (centres undefined) | 1.31%
Cc1ccc(S(=O)(=O)N2CC(O)C[C@H]2C(=O)OCC(=O)Nc2ccc(N3CCOCC3)cc2)cc1C (some centres undefined) | -0.193%
O=C(NCc1ccccc1CN1CCCC1)c1cccc(S(=O)(=O)Nc2ccc(F)cc2)c1 | 2.73%
CN(C(=O)COC(=O)Cn1cnc2c1c(=O)n(C)c(=O)n2C)C1(C#N)CCCCC1 | -2.27%
CC(C)(C)c1ccc(C(=O)NCCC(=O)NCc2ccco2)cc1 | 25%
COc1ccc(CSc2nc(N3CCOCC3)c3c(c2C#N)CC(C)(C)OC3)cc1 | 80.5% (active)
CCCCN(C(=O)c1ccc2ccccc2c1)c1c(N)n(CCCC)c(=O)[nH]c1=O | -2.14%
COc1ccc(C2=NN(C(=O)CSc3nnnn3C)C(c3ccco3)C2)cc1 (centres undefined) | -0.899%
O=C(/C=C/c1ccc(Cl)c([N+](=O)[O-])c1)c1ccc(O)cc1 | 83.8% (active)
O=S(=O)(Nc1ccc2nc(N3CCOCC3)sc2c1)c1ccccc1 | -3.63%
Cc1ccc(S(=O)(=O)NCCC(c2ccccc2)c2ccccc2)cc1C(=O)O | -2.84%
O=C(/C=C\c1cn(-c2ccccc2)nc1-c1cccs1)N1CCOCC1 | 96.6% (active)
COc1cccc(C(=O)Nc2nc3ccc(S(C)(=O)=O)cc3s2)c1 | -1.41%
CCN1C(=O)C(=O)N(CC(=O)Nc2cc(C)ccc2C)C1=O | -7.91%

SMILES | activation
O=C(CSc1ccccc1)Nc1cccc(S(=O)(=O)N2CCCCC2)c1 | 21.4%
CN(CC(=O)Nc1ccc(Cl)cc1)C(=O)c1ccc(COc2ccccc2)cc1 | 3.35%
CCn1c(=O)c(=O)n(CC)c2cc(N3CCCCC3)c(NC(=O)c3ccc(Cl)cc3)cc21 | -4.74%
Cc1ccccc1S(=O)(=O)N1[C@@H](c2cccc(Cl)c2)C(C(=O)O)=CC[C@H]1c1ccc(Cl)cc1 | -4.35%
CO[C@H]1[C@@H]2C=CO[C@@H](O[C@H]3O[C@@H](CO)[C@H](O)[C@@H](O)[C@@H]3O)[C@@H]2[C@@]2(CO)O[C@@H]12 | -3.6%
COc1cccc2cc(C(C)N(CCCN3CCOCC3)C(=O)Nc3ccc(Cl)cc3)oc12 (centres undefined) | 85.6% (active)
Oc1ccc(Cl)cc1C1C=C(c2ccc3c(c2)OCO3)NC(c2c(F)cccc2Cl)N1 (centres undefined) | 2.17%
O=C(CN1CCc2ccccc2C1)Nc1cccc(S(=O)(=O)N2CCOCC2)c1 | 13.1%
Nc1cc(N)nc(SCC(=O)Nc2cccc(S(=O)(=O)N3CCCCC3)c2)n1 | 1.32%
Cc1ccc2nc(-c3ccncc3)cc(C(=O)Nc3ccc4c(c3)OCCO4)c2c1 | -2.26%
Cc1cc(C)c(CN2CCN(C(=O)Cn3ccc(NC(=O)OCc4ccccc4)nc3=O)CC2)c(C)c1 | 1.97%
COc1ccc(C(=O)OCC(=O)c2cc(C)n(CC3CCCO3)c2C)cc1[N+](=O)[O-] (centres undefined) | -3.97%
O=C(Nc1ccncc1)c1cc(-c2ccccn2)nc2ccc(Br)cc12 | 0.349%
CC(C)N(Cc1nnc(-c2ccccc2Br)o1)C(=O)c1cc(Cl)nc2ccccc12 | 9.24%
Cc1cccc(OCCC(=O)OCc2csc(CC(=O)Nc3ccccc3C)n2)c1 | 14.6%
Cc1csc(NC(=O)C2CCN(S(=O)(=O)c3ccccc3)CC2)n1 | 0.443%
Cc1cccc(C)c1NC(=O)COC(=O)c1c(C)nn(-c2ccccc2)c1C | 0.597%
COC(=O)c1ccc(CSc2ccc(S(=O)(=O)N3CCCCC3)cn2)cc1 | 6.26%
O=C(O)c1ccc(N/N=C/c2cn(-c3ccccc3)nc2-c2cccs2)cc1 | -2.97%
COc1ccc(Cl)cc1NC(=O)CCN1CCOCC1 | -0.647%
CC(C)N(C(=O)CN1CCN(S(=O)(=O)c2ccc(Br)s2)CC1)C(C)C | 17.4%
Cc1cc(C)n2nc(C(=O)Nc3cccc(S(=O)(=O)N4CCOCC4)c3)nc2n1 | 0.0473%
C/C(=N\NC(=S)Nc1ccc(C)cc1)c1cc2ccccc2o1 | 4.04%

SMILES | activation
CCC1CCC2(CC1)NC(=O)N(CC(=O)Nc1ccc(OC)cc1)C2=O (centres undefined) | 9.09%
CNS(=O)(=O)c1cccc(C(=O)OCCCC(=O)c2ccccc2)c1 | 4.36%
CCN(CC)S(=O)(=O)c1ccc(OC)c(NC(=O)CCc2c(C)noc2C)c1 | -1.51%
COc1cc(C(=O)NCC(c2ccco2)N2CCCC2)ccc1OCc1ccccc1 (centres undefined) | 3.05%
CCN(CC(=O)Nc1ccc(OC)cc1)C(=O)CSCc1ccc(C)cc1 | 12.3%
CCCN(CC(=O)NC(=O)NC1CCCCC1)CC(=O)Nc1cc(Cl)ccc1Cl | 3.99%
Cc1ccc(O)c(CNc2nc3ccccc3n2C)c1 | 1.21%
CCCCc1ccc(NS(=O)(=O)c2cccc(C(=O)N3CCCN(C)CC3)c2)cc1 | -2.57%
O=C(Nc1cccc2cccnc12)C(F)(F)F | -6.93%
CCc1nc(C)ccc1OCC(=O)N(CC)CC | 2.63%
CN(CC(=O)Nc1ccc(Cl)c(C(F)(F)F)c1)C(=O)CCC(=O)c1ccccc1 | 17.3%
CCCC(NCC(=O)Nc1ccccc1C(=O)NC1CC1)c1ccccc1 (centres undefined) | 21.8%
O=C(NCC1CCCO1)c1cc2c(s1)CCCC2 (centres undefined) | 17.2%
C=C(C)CNc1cc(S(=O)(=O)N2CCOCC2)ccc1Oc1ccccc1 | -6.07%
O=C(CSc1ncnc2sccc12)N1CCN(C(=O)c2cccs2)CC1 | 0.688%
CC(C)n1ncc2c(C(=O)NCc3ccccc3CN(C)C)cc(C3CC3)nc21 | 1.42%
O=C(COC(=O)CCCN1C(=O)c2cccc3cccc(c23)C1=O)NC1CCS(=O)(=O)C1 (centres undefined) | -0.543%
C=CCOc1ccc(/C=C/C(=O)OCC(=O)NC(C)c2ccc(F)cc2)cc1 (centres undefined) | 0.454%
COc1cccc(NC(=S)NCCCN2CCOCC2)c1 | -6.52%
COc1ccc(S(=O)(=O)N2CCOCC2)cc1NC(=O)c1ccc(OCC(C)C)c(OC)c1 | 3.95%
Cc1ccc(NC(=O)CCCNC(=O)c2ccc(Cl)cc2)cc1S(=O)(=O)N1CCCCC1 | 6.66%
O=S(=O)(c1cccs1)N1CCN(CCOc2ccccc2)CC1 | 10.7%
Cc1ncoc1C(=O)NCCC(c1ccccc1)c1ccccc1 | 98.7% (active)

SMILES | activation
CCCn1c(N)c(N(CCOC)C(=O)C2CCCC2)c(=O)[nH]c1=O | 1.46%
S=C(NNC(=S)NC1CC2CCC1C2)NC1CC2C=CC1C2 (centres undefined) | 3.31%
Cc1cc(C(=O)COc2ccc(Br)cc2F)c(C)n1C1CC1 | 20.7%
CCC(C)(C)c1ccc(OCC(=O)N(C)C)c(C(C)(C)CC)c1 | 81.1% (active)
Oc1ccc(Cl)cc1C1C=C(c2ccc3c(c2)OCO3)NC(c2ccc(F)c(Br)c2)N1 (centres undefined) | 6.1%
CCOC(=O)[C@H]1[C@H]2COc3ccc(OC)cc3[C@@H]2N2C(=O)c3ccc(F)cc3NC(=O)[C@@]12C | 88.1% (active)
Cc1ccc(CN2CC(C(=O)N3CCN(S(=O)(=O)c4ccccc4)CC3)CC2=O)cc1 (centres undefined) | 0.927%
O=C(c1ccc(Cl)c(S(=O)(=O)N2CCCCCC2)c1)N1CCN(c2ccc(O)cc2)CC1 | 13.5%
CC(=O)c1ccc(OCCCC(=O)Nc2ccc(C)c(S(=O)(=O)N3CCOCC3)c2)cc1 | 5.88%
CC(=O)c1ccc(-c2ccc(Cn3c(C)nc4cc(N)c(C)nc43)cc2)cc1 | 4.86%
O=C(CCc1ccccc1Cl)Nc1ccc(S(=O)(=O)Nc2nccs2)cc1 | -1.57%
COc1ccc(S(=O)(=O)N2CCN(CC(=O)N3c4ccccc4CC3C)CC2)cc1OC (centres undefined) | -0.777%
CC1CCc2sc(C(=O)NCC(c3ccco3)N3CCCCC3)cc2C1 (centres undefined) | 26.2%
CCOc1cc(/C=C/C(=O)OCC(=O)NCCN2C(=O)CSC2=O)ccc1OCC(C)C | 3.05%
COc1ccc(CNC(=O)COc2ccccc2C(=O)c2cnn(-c3ccccc3)c2)cc1OC | 11.4%
Cc1cc(C(=O)COc2ccccc2Cl)c(C)n1C1CC1 | 26.9%
Cc1cccc(Nc2nnc(SCC(=O)c3c(N)n(C4CC4)c(=O)[nH]c3=O)s2)c1C | -1.01%
Cc1onc(C(=O)NN)c1-c1csc(COc2ccccc2)n1 | 2.64%
CCOC(=O)[C@@H]1[C@H]2COc3cc(OC)ccc3[C@@H]2N2C(=O)N(c3cccc(C)c3)C(=O)[C@@]12C | 2.6%
COc1cc(OC)cc(-c2c(-c3cccs3)c3cc(-c4ccc(OC)cc4F)ccc3n2C)c1 | -2.36%
